# Paper PMC6451091, “NextPBM: a platform to study cell-specific transcription factor binding and cooperativity”
# In all, about 3,700 sequences were measured (“z-score”: median about 4, highest 2% from about 8.4 on). For the sample, the highest values were picked, then their nearest neighbours and some sequences at random.
# Key:
# PU.1 (IVT) [1] = molecular target: PU.1 (IVT) (UniProt P17947 1-270); experiment: protein-binding microarray (PBM); 20 mM HEPES pH 7.9, 100 mM NaCl, 1 mM DTT, 0.2 mg/mL BSA, 0.02% Triton X-100, 2% milk, 0.4 mg/mL salmon testes DNA; 1 h; temperature not stated; high values mean tight binding; settings: dsDNA, one strand shown
# Outline: (§1)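 Custom double-stranded DNA microarrays bearing 20-bp genomic sites and single-nucleotide variants (10 probes per site, 5 per orientation) were incubated for 1 h with full-length untagged PU.1 made by coupled human in vitro transcription/translation, in HEPES pH 7.9 with 100 mM NaCl, 2% milk and salmon testes DNA. Anti-PU.1 and a fluorescent secondary antibody detected the bound protein. Each binding value is a z-score from scanned fluorescence after linear-regression normalisation.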
# PU.1 (IVT) [2] = molecular target: PU.1 (IVT) (UniProt P17947 1-270); experiment: as above; settings: dsDNA, one strand shown; remark: listed apart in the source
# Outline: as §1
Sequence,binding signal (PU.1 (IVT) [1]) [z-score],binding signal (PU.1 (IVT) [2]) [z-score]
GCCTAGCACTTTAAAGGGAAATACTGTGGGTGCTAGGTCTTGATTCGCTTGACGCTGCTG,1.36,–
GCCTAGCACAGAAACAGGAACTGAGGCCAGTGCTAGGTCTTGATTCGCTTGACGCTGCTG,–,4.78
GCCTAGCACGAAAACAGGAAGTCCGATAGGTGCTAGGTCTTGATTCGCTTGACGCTGCTG,–,7.15
GCCTAGCACTGGGAGAGGAAGTGATGAGCGTGCTAGGTCTTGATTCGCTTGACGCTGCTG,4.01,–
GCCTAGCACAAGCAGAGGAAGTGAGATTTGTGCTAGGTCTTGATTCGCTTGACGCTGCTG,–,3.71
GCCTAGCACCAAAAAGGGAAGTGGACGCTGTGCTAGGTCTTGATTCGCTTGACGCTGCTG,–,6.7
GCCTAGCACATCATCAGGAACTGAAACTGGTGCTAGGTCTTGATTCGCTTGACGCTGCTG,–,1.18
GCCTAGCACAAAGAGAGGAAGTCCCAAGAGTGCTAGGTCTTGATTCGCTTGACGCTGCTG,3.78,–
GCCTAGCACTCAAGAAGGAAGTGCCAAATGTGCTAGGTCTTGATTCGCTTGACGCTGCTG,3.31,–
GCCTAGCACAGAAAAAGGAACTGTGCCCCGTGCTAGGTCTTGATTCGCTTGACGCTGCTG,–,3.05
GCCTAGCACAGCAAGAGGAAGTCAAGTACGTGCTAGGTCTTGATTCGCTTGACGCTGCTG,4.55,–
GCCTAGCACAGAAAGAGGAAATGACCTATGTGCTAGGTCTTGATTCGCTTGACGCTGCTG,5.8,–
GCCTAGCACTGAAAGAGGAAGTGTAACCAGTGCTAGGTCTTGATTCGCTTGACGCTGCTG,–,7.2
GCCTAGCACAGGAAGAGGAAGTGACAGATGTGCTAGGTCTTGATTCGCTTGACGCTGCTG,6.27,–
GCCTAGCACAGAAAGAGGAAGTTCCCGTCGTGCTAGGTCTTGATTCGCTTGACGCTGCTG,–,8.56
GCCTAGCACAGAAAGAGGAAGAGCCTCAGGTGCTAGGTCTTGATTCGCTTGACGCTGCTG,5.13,–
GCCTAGCACGAAAAGAGGAAGTCAAACCAGTGCTAGGTCTTGATTCGCTTGACGCTGCTG,–,8.22
GCCTAGCACAGAAAGAGGAAGTGACACTTGTGCTAGGTCTTGATTCGCTTGACGCTGCTG,–,8.52
GCCTAGCACAGAAAGAGGAAGAGAAACTTGTGCTAGGTCTTGATTCGCTTGACGCTGCTG,4.63,–
GCCTAGCACAGAAAGAGGAAGTCTCTGCCGTGCTAGGTCTTGATTCGCTTGACGCTGCTG,–,7.37
GCCTAGCACAGAAAGAGGAAGTCGAGGTGGTGCTAGGTCTTGATTCGCTTGACGCTGCTG,–,7.74

Sequence,binding signal (PU.1 (IVT) [1]) [z-score],binding signal (PU.1 (IVT) [2]) [z-score]
GCCTAGCACGAAAAGAGGAAGTGTAACCAGTGCTAGGTCTTGATTCGCTTGACGCTGCTG,–,8.52
GCCTAGCACAGAAAGAGGAAGTTATGTGCGTGCTAGGTCTTGATTCGCTTGACGCTGCTG,–,8.58
GCCTAGCACACCAGGAGGAAGTGGTTGCAGTGCTAGGTCTTGATTCGCTTGACGCTGCTG,4.06,–
GCCTAGCACCGAAAGAGGAAGTGCAACCAGTGCTAGGTCTTGATTCGCTTGACGCTGCTG,–,7.64
GCCTAGCACGATAAGAGGAAGTGCTCTGTGTGCTAGGTCTTGATTCGCTTGACGCTGCTG,6.52,–
GCCTAGCACTTTAAAGGGAAATGAAACTGGTGCTAGGTCTTGATTCGCTTGACGCTGCTG,–,1.39
GCCTAGCACGAAAAGAGGAACAGCCTCTGGTGCTAGGTCTTGATTCGCTTGACGCTGCTG,5.13,–
GCCTAGCACGAAAGGGGGAAGTGACTAAGGTGCTAGGTCTTGATTCGCTTGACGCTGCTG,5.51,–
GCCTAGCACTCTCTGAGGAAGTGAAACTCGTGCTAGGTCTTGATTCGCTTGACGCTGCTG,2.86,–
GCCTAGCACAGAAAGAGGAAGTGCTGAGGGTGCTAGGTCTTGATTCGCTTGACGCTGCTG,–,7.75
GCCTAGCACAAAAAAAGGATATGAAAGTAGTGCTAGGTCTTGATTCGCTTGACGCTGCTG,0.953,–
GCCTAGCACAAAAAGAGGAACTGAATGTCGTGCTAGGTCTTGATTCGCTTGACGCTGCTG,–,7.27
GCCTAGCACGAAAGGAGGAAGTACTGTGGGTGCTAGGTCTTGATTCGCTTGACGCTGCTG,–,6.78
GCCTAGCACAGAAAGAGGAAGAGCTGCCAGTGCTAGGTCTTGATTCGCTTGACGCTGCTG,4.1,–
GCCTAGCACAGAAAGAGGAAGTGCCTCTTGTGCTAGGTCTTGATTCGCTTGACGCTGCTG,–,8.4
GCCTAGCACAGAAAGAGGAAGTGGAAGAGGTGCTAGGTCTTGATTCGCTTGACGCTGCTG,–,8.16
GCCTAGCACTCAAGGAGGAAGTGAGAGATGTGCTAGGTCTTGATTCGCTTGACGCTGCTG,4.31,–
GCCTAGCACGTTTTGAGGAACTGAAACTCGTGCTAGGTCTTGATTCGCTTGACGCTGCTG,4.5,–
GCCTAGCACCGAAAAGGGAAATACTGTGAGTGCTAGGTCTTGATTCGCTTGACGCTGCTG,2.65,–
GCCTAGCACAGAAAGAGGAAGTGATTGAAGTGCTAGGTCTTGATTCGCTTGACGCTGCTG,–,8.32
GCCTAGCACAGAAAGAGGAAGTGAAGCTAGTGCTAGGTCTTGATTCGCTTGACGCTGCTG,–,8.64

Sequence,binding signal (PU.1 (IVT) [1]) [z-score],binding signal (PU.1 (IVT) [2]) [z-score]
GCCTAGCACAGAAAGAGGAAGTGGGTGTTGTGCTAGGTCTTGATTCGCTTGACGCTGCTG,–,8
GCCTAGCACAGAAAGAGGAAGAGAAACTAGTGCTAGGTCTTGATTCGCTTGACGCTGCTG,–,4.62
GCCTAGCACAGAAAGAGGAAGTGATGTTAGTGCTAGGTCTTGATTCGCTTGACGCTGCTG,–,8.46
GCCTAGCACAGAAGAAGGAAGTGAAAGAAGTGCTAGGTCTTGATTCGCTTGACGCTGCTG,4.5,–
GCCTAGCACAGAAAGAGGAAGACTAGTGTGTGCTAGGTCTTGATTCGCTTGACGCTGCTG,3.78,–
GCCTAGCACAGAAAGAGGAAGTGACTCAGGTGCTAGGTCTTGATTCGCTTGACGCTGCTG,–,8.06
GCCTAGCACAGAAAGAGGAAGTGTTTATAGTGCTAGGTCTTGATTCGCTTGACGCTGCTG,–,8.43
GCCTAGCACTCCAGGAGGAACTGAAAGCTGTGCTAGGTCTTGATTCGCTTGACGCTGCTG,–,1.74
GCCTAGCACAAAAAGAGGAAATGATTTACGTGCTAGGTCTTGATTCGCTTGACGCTGCTG,–,6.97
GCCTAGCACGAAAACAGGAACTGCAAATAGTGCTAGGTCTTGATTCGCTTGACGCTGCTG,6,–
GCCTAGCACGAAAAGAGGAAGTCAAACGAGTGCTAGGTCTTGATTCGCTTGACGCTGCTG,–,8.02
GCCTAGCACAGAAAGAGGAAGTCAAAACAGTGCTAGGTCTTGATTCGCTTGACGCTGCTG,–,7.68
GCCTAGCACAAAAAGAGGAAGAGAAACTAGTGCTAGGTCTTGATTCGCTTGACGCTGCTG,–,5.79
GCCTAGCACAAAAACAGGAAGTCAAAGGAGTGCTAGGTCTTGATTCGCTTGACGCTGCTG,–,7.11
GCCTAGCACAAAAAGAGGAAGTCAAACTAGTGCTAGGTCTTGATTCGCTTGACGCTGCTG,–,8.48
GCCTAGCACGAAAAGAGGAAGTCAAACTAGTGCTAGGTCTTGATTCGCTTGACGCTGCTG,–,8.35
GCCTAGCACAAAAAGAGGAAGGGAAACTAGTGCTAGGTCTTGATTCGCTTGACGCTGCTG,–,5.12
GCCTAGCACGGAAAGAGGAAGTCAAACTAGTGCTAGGTCTTGATTCGCTTGACGCTGCTG,–,7.68
GCCTAGCACAAAAAGAGGAAGTCAAACAAGTGCTAGGTCTTGATTCGCTTGACGCTGCTG,–,8.71
GCCTAGCACAAAAAAAGGAAGTCCTTGTGGTGCTAGGTCTTGATTCGCTTGACGCTGCTG,6.48,–
GCCTAGCACTTGGTCAGGAAGTGAAACTGGTGCTAGGTCTTGATTCGCTTGACGCTGCTG,1.38,–

Sequence,binding signal (PU.1 (IVT) [1]) [z-score],binding signal (PU.1 (IVT) [2]) [z-score]
GCCTAGCACAGAAAGAGGAAGTCACAAGGGTGCTAGGTCTTGATTCGCTTGACGCTGCTG,–,7.68
GCCTAGCACGAAAGAGGGAAGTGAAAGTCGTGCTAGGTCTTGATTCGCTTGACGCTGCTG,5.25,–
GCCTAGCACGATATGAGGAACTGAAAGCTGTGCTAGGTCTTGATTCGCTTGACGCTGCTG,4.06,–
GCCTAGCACAATAAAGGGAAGTGACTGCTGTGCTAGGTCTTGATTCGCTTGACGCTGCTG,5.43,–
GCCTAGCACAAAAAAAGGAACGGGCTAGAGTGCTAGGTCTTGATTCGCTTGACGCTGCTG,–,1.48
GCCTAGCACAAAAAGAGGAAATGAAAAGAGTGCTAGGTCTTGATTCGCTTGACGCTGCTG,6.67,–
GCCTAGCACAGAAAGAGGAACTGACTGACGTGCTAGGTCTTGATTCGCTTGACGCTGCTG,6.61,–
GCCTAGCACTGAAAAGGGAAGTGAGGAAGGTGCTAGGTCTTGATTCGCTTGACGCTGCTG,5.34,–
GCCTAGCACAAAAAGAGGAAGTAAAAGACGTGCTAGGTCTTGATTCGCTTGACGCTGCTG,–,8.93
GCCTAGCACGAGAAGAGGAAGTAGAACAAGTGCTAGGTCTTGATTCGCTTGACGCTGCTG,6.62,–
GCCTAGCACACGAAGAGGAAGTAAAAGGCGTGCTAGGTCTTGATTCGCTTGACGCTGCTG,6.54,–
GCCTAGCACAAAAAAAGGAAGTGGTAAACGTGCTAGGTCTTGATTCGCTTGACGCTGCTG,6.51,–
GCCTAGCACAAAAAGAGGAAGTAGAGAACGTGCTAGGTCTTGATTCGCTTGACGCTGCTG,–,8.97
GCCTAGCACAAAAAGAGGAAGGGAGTAGAGTGCTAGGTCTTGATTCGCTTGACGCTGCTG,4.77,–
GCCTAGCACCGAAAGGGGATGTGCTAAACGTGCTAGGTCTTGATTCGCTTGACGCTGCTG,1.8,–
GCCTAGCACTATATAGGGAAGTGGGATTCGTGCTAGGTCTTGATTCGCTTGACGCTGCTG,4.85,–
GCCTAGCACTAAATGAGGAAGTGACAGCTGTGCTAGGTCTTGATTCGCTTGACGCTGCTG,–,7.57
GCCTAGCACAATGGCAGGAAGTGAAATCAGTGCTAGGTCTTGATTCGCTTGACGCTGCTG,–,2.15
